In PubChem BioAssay AID1159580 (chemical genetic matrix, 2015):
Among all 5,500 compounds or so, about 2,000 (36%) were called active. Not shown: some 18% with an inconclusive outcome. The list shows a part of the results. A number with no mark means an inactive call. Rule as the data show it: active = normalized growth mostly below about 0.91 (no sharp cut-off); inconclusive = no clear call, values can overlap the other calls; inactive = mostly above about 0.92.

Experiment: chemical genetic growth profiling, strain panel (AID 1159580);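 also: tested at 20 µM; growth read once vehicle control cultures reached saturation at 30 °C; 1 = growth at the plate median or of vehicle wells; lower values mean less growth of the strain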
Conditions: growth OD
[1] = S. cerevisiae deletion strains, locus YAL013W, strain DEP1, hits give low values
[2] = S. cerevisiae deletion strains, locus YJR075W, strain HOC1, hits give low values
[3] = S. cerevisiae deletion strains, locus YNL153C, strain GIM3, hits give low values

## CCCCOC(=O)NS(=O)(=O)c1sc(CC(C)C)cc1-c1ccc(Cn2c(CC)nc3c(C)cc(C)nc32)cc1
[1]
  normalized growth: 1
S. cerevisiae deletion strains, locus YAL040C, strain CLN3, hits give low values
  normalized growth: 1.01
S. cerevisiae deletion strains, locus YCL061C, strain MRC1 (second series), hits give low values
  normalized growth: 0.999
S. cerevisiae deletion strains, locus YDR150W, strain NUM1, hits give low values
  normalized growth: 1.01
S. cerevisiae deletion strains, locus YDR363W, strain ESC2, hits give low values
  normalized growth: 0.988
S. cerevisiae deletion strains, locus YER002W, strain NOP16, hits give low values
  normalized growth: 0.997
[2]
  normalized growth: 0.999
S. cerevisiae deletion strains, locus YNL128W, strain TEP1, hits give low values
  normalized growth: 1
[3]
  normalized growth: 0.923
S. cerevisiae deletion strains, locus YNL175C, strain NOP13, hits give low values
  normalized growth: 1
S. cerevisiae deletion strains, locus YNL197C, strain WHI3, hits give low values
  normalized growth: 1
S. cerevisiae deletion strains, locus YNL224C, strain SQS1, hits give low values
  normalized growth: 0.98
S. cerevisiae deletion strains, locus YOR083W, strain WHI5 (second series), hits give low values
  normalized growth: 0.919

## Cc1nn(-c2ccccc2)nc1C(=O)NNC(=S)Nc1ccc(Cl)cc1
[1]
  normalized growth: 0.957
S. cerevisiae deletion strains, locus YBR229C, strain ROT2, hits give low values
  normalized growth: 0.983
S. cerevisiae deletion strains, locus YCL061C, strain MRC1, hits give low values
  normalized growth: 1.04
S. cerevisiae deletion strains, locus YEL061C, strain CIN8, hits give low values
  normalized growth: 0.866 (active)
S. cerevisiae deletion strains, locus YGR078C, strain PAC10, hits give low values
  normalized growth: 0.991
S. cerevisiae deletion strains, locus YHR030C, strain SLT2, hits give low values
  normalized growth: 0.889
S. cerevisiae deletion strains, locus YHR087W, strain rtc3, hits give low values
  normalized growth: 0.988
S. cerevisiae deletion strains, locus YJL187C, strain SWE1, hits give low values
  normalized growth: 0.954
S. cerevisiae deletion strains, locus YJR043C, strain POL32, hits give low values
  normalized growth: 0.985
[2]
  normalized growth: 1.33 [resistant] (active)
S. cerevisiae deletion strains, locus YLR039C, strain RIC1, hits give low values
  normalized growth: 0.785 (active)
S. cerevisiae deletion strains, locus YLR058C, strain SHM2 (second series), hits give low values
  normalized growth: 1.01
S. cerevisiae deletion strains, locus YLR085C, strain ARP6, hits give low values
  normalized growth: 0.82
S. cerevisiae deletion strains, locus YLR262C, strain YPT6, hits give low values
  normalized growth: 0.858
S. cerevisiae deletion strains, locus YML094W, strain GIM5, hits give low values
  normalized growth: 0.904
S. cerevisiae deletion strains, locus YMR263W, strain SAP30, hits give low values
  normalized growth: 1.01
[3]
  normalized growth: 1.04
S. cerevisiae deletion strains, locus YNL298W, strain CLA4 (second series), hits give low values
  normalized growth: 0.835 (active)
S. cerevisiae deletion strains, locus YNL322C, strain KRE1, hits give low values
  normalized growth: 1.02
S. cerevisiae deletion strains, locus YNR030W, strain Alg12, hits give low values
  normalized growth: 0.854 (active)
S. cerevisiae deletion strains, locus YPL055C, strain LGE1, hits give low values
  normalized growth: 0.814 (active)
S. cerevisiae deletion strains, locus YPL241C, strain CIN2, hits give low values
  normalized growth: 0.929
S. cerevisiae deletion strains, locus YPR135W, strain CTF4, hits give low values
  normalized growth: 0.969
S. cerevisiae strains, strain wild type, hits give low values
  normalized growth: 0.887 (active)
